This assay in a line: chemical genetic growth profiling, strain panel (AID 1159580).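 Also: tested at 20 µM; growth read once vehicle control cultures reached saturation at 30 °C; 1 = growth at the plate median or of vehicle wells; lower values mean less growth of the strain.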 To be noted: S. cerevisiae deletion strains, growth OD.
[1] abbreviates: locus YAL040C, strain CLN3, active compounds read low.
Where [2] appears, read: locus YCL061C, strain MRC1 (second series), active compounds read low.
Setting [3] is: locus YDR363W, strain ESC2, active compounds read low.
[4] abbreviates: locus YER002W, strain NOP16, active compounds read low.
Where [5] appears, read: locus YNL153C, strain GIM3, active compounds read low.
[6] abbreviates: locus YNL175C, strain NOP13, active compounds read low.
[7] abbreviates: locus YNL197C, strain WHI3, active compounds read low.
The mark [8] stands for this setting: locus YNL224C, strain SQS1, active compounds read low.
The mark [9] stands for this setting: locus YNL322C, strain KRE1, active compounds read low.
The mark [10] stands for this setting: locus YOR083W, strain WHI5 (second series), active compounds read low.

Screen size: about 5,500 compounds; about 2,000 (36%) were called active. Roughly 18% stayed inconclusive and do not appear here. This is one part of the list. Unmarked numbers belong to inactive results. Rule as the data show it: active = normalized growth mostly below about 0.91 (no sharp cut-off); inconclusive = no clear call, values can overlap the other calls; inactive = mostly above about 0.92.

For the molecule `CCCC(=O)NCCc1c2n(c3ccc(OC)cc13)CCCc1ccccc1-2`, the normalized growth is 0.991 under setting [1]; 1.01 under setting [2]; 0.998 under setting [3]; 0.996 under setting [4]; 1.01 (locus YGR078C, strain PAC10, active compounds read low); 0.995 (locus YJR075W, strain HOC1, active compounds read low). Further, the normalized growth runs as follows: (locus YMR307W, strain GAS1, active compounds read low) 1.01; under setting [5], 0.984; under setting [6], 0.99; under setting [7], 0.995; under setting [8], 0.984; under setting [9], 1.01. Besides, the normalized growth under setting [10] was 0.972.

Consider `CCCC(=O)NCCc1c2n(c3ccc(OC)cc13)Cc1ccccc1-2`, for which the normalized growth was 0.986 (locus YAL013W, strain DEP1, active compounds read low); 1.08 under setting [1]; 1.01 under setting [2]; 1 (locus YDR150W, strain NUM1, active compounds read low); 0.993 under setting [3]; 0.995 under setting [4]. In addition, the normalized growth is 0.983 (locus YNL128W, strain TEP1, active compounds read low); 0.754 (active) under setting [5]; 0.964 under setting [6]; 0.97 under setting [7]; 0.963 under setting [8]; 0.995 under setting [9]. Also, the normalized growth reads like this: under setting [10], 0.686 (active); (locus YPL055C, strain LGE1, active compounds read low) 1.01; (locus YPL241C, strain CIN2, active compounds read low) 1.01.

Values taken from PubChem BioAssay AID1159580 (chemical genetic matrix, 2015).
